Compounds without any hit were thinned out: in the full panel of roughly 79,000, 15% have a hit. Calls of active or inactive are those of the source. No stated cut-off is given here; in the data, active means growth inhibition above about 70%; inactive means the rest.
Experiments:
[1] = NCI Yeast Anticancer Drug Screen. Data for the rad14 strain (AID 159);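 further: 0% = growth of vehicle-treated control cultures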; conditions: S. cerevisiae rad14 strain growth inhibition, stronger effect = higher value
Outline: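 A mutant yeast strain defective in DNA damage repair is treated with compound; inhibition of its growth is scored against untreated, vehicle-exposed cultures.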

[2] = NCI Yeast Anticancer Drug Screen. Data for the sgs1 mgt1 strain (AID 161);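 further: 0% = growth of cultures given vehicle only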; conditions: S. cerevisiae sgs1 mgt1 strain, stronger effect = higher value
Outline: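 Test agents were incubated with a DNA-repair-mutant yeast strain. Growth was then read and compared against vehicle-treated controls.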

[3] = NCI Yeast Anticancer Drug Screen. Data for the CLN2oe strain (AID 163);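 further: 0% = growth of vehicle-only control cultures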; conditions: S. cerevisiae CLN2oe strain, stronger effect = higher value
Outline: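 First, the altered yeast strain was treated with each compound; second, its growth was measured; finally, inhibition was derived by comparison with vehicle controls.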

[4] = NCI Yeast Anticancer Drug Screen. Data for the cln2 rad14 strain (AID 165);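 further: 0% = growth equal to vehicle treated cultures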; conditions: S. cerevisiae cln2 rad14 strain, stronger effect = higher value
Outline: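 Test compounds were added to cln2 rad14 yeast cultures; inhibition of growth was then determined by comparison with vehicle treatment.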

[5] = NCI Yeast Anticancer Drug Screen. Data for the bub3 strain (AID 167); conditions: S. cerevisiae bub3 mutant strain, stronger effect = higher value
Outline: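 Steps: expose the mutant yeast strain to compound; grow alongside vehicle-treated cultures; measure growth; express inhibition against the vehicle cultures.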

[6] = NCI Yeast Anticancer Drug Screen. Data for the wt2 strain (AID 169);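 further: 0% = growth of vehicle-treated yeast cultures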; conditions: S. cerevisiae wt2 strain growth inhibition, stronger effect = higher value
Outline: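 The panel's yeast strains carry defined changes in DNA repair or cell cycle genes. Each strain is grown with compound, and growth loss is scored relative to vehicle.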

[7] = NCI Yeast Anticancer Drug Screen. Data for the mlh1 strain (AID 171);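 further: 0% = growth of vehicle-treated control cultures of the same strain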; conditions: S. cerevisiae mlh1 strain growth inhibition, stronger effect = higher value
Outline: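 Inhibition values reflect reduced yeast growth in the presence of compound, referenced to vehicle controls, using a strain chosen for its alteration in DNA repair or cell cycle control.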

[8] = NCI Yeast Anticancer Drug Screen. Data for the sgs1 strain (AID 173);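 further: 0% = growth of vehicle-only control cultures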; conditions: S. cerevisiae sgs1 mutant, stronger effect = higher value
Outline: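 Vehicle-treated cultures served as reference for growth inhibition of a yeast strain altered in DNA damage repair or cell cycle control after compound exposure.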

[9] = NCI Yeast Anticancer Drug Screen. Data for the mlh1 rad18 strain (AID 175); conditions: S. cerevisiae mlh1 rad18 strain growth inhibition, stronger effect = higher value
Outline: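 Inhibition values reflect reduced growth of mutant yeast versus vehicle-treated controls following compound exposure; the mutations affect DNA damage repair.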

[10] = NCI Yeast Anticancer Drug Screen. Data for the rad18 strain (AID 177); conditions: S. cerevisiae rad18 mutant growth inhibition, stronger effect = higher value
Outline: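 Steps: expose repair-mutant yeast to compound; measure growth; express as inhibition relative to vehicle control.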

[11] = NCI Yeast Anticancer Drug Screen. Data for the rad52 strain (AID 147);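 further: 0% = growth of vehicle-treated control cultures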; conditions: S. cerevisiae rad52 mutant growth inhibition, stronger effect = higher value
Outline: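 Inhibition of yeast growth, referenced to vehicle controls, was the measured output for a strain with defective DNA damage repair.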

[12] = NCI Yeast Anticancer Drug Screen. Data for the wt1 strain (AID 149);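 further: 0% = growth of vehicle-treated wt1 cultures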; conditions: S. cerevisiae wt1 strain (SPY 50644) growth inhibition, stronger effect = higher value
Outline: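 Compounds are added to wt1 yeast cultures. Growth is then measured. Inhibition is expressed relative to vehicle-treated controls.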

[13] = NCI Yeast Anticancer Drug Screen. Data for the rad50EPP+ strain (AID 151);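 further: 0% = growth of vehicle-treated control cultures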; conditions: S. cerevisiae rad50 mutant strain, stronger effect = higher value
Outline: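 Genetically defined yeast (rad50EPP+, DNA damage repair alteration) is grown with compound, and inhibition of growth is expressed relative to vehicle-treated controls.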

[14] = NCI Yeast Anticancer Drug Screen. Data for the mgt1 strain (AID 153); conditions: S. cerevisiae mgt1 mutant growth inhibition, stronger effect = higher value
Outline: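 In the mgt1 strain, test compounds were added and growth inhibition was determined relative to vehicle-treated controls.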

[15] = NCI Yeast Anticancer Drug Screen. Data for the rad50 strain (AID 155);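 further: 0% = growth of vehicle-only cultures of the same strain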; conditions: S. cerevisiae rad50 strain growth inhibition, stronger effect = higher value
Outline: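 Inhibition values express reduced yeast growth in compound-treated cultures relative to vehicle-treated controls.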

[16] = NCI Yeast Anticancer Drug Screen. Data for the mec2-1 strain (AID 157); conditions: S. cerevisiae mec2-1 strain, stronger effect = higher value
Outline: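 Each compound was tested on mec2-1 yeast, a strain altered in DNA damage repair or cell cycle control. Growth inhibition is reported relative to vehicle.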

[17] = at 5.0 µM (retest, dose inferred, filed as 0.5)
[18] = at 50.0 µM (retest, dose inferred, filed as 5.0)

Measured: growth inhibition

CCCCCCC(O)CNCc1ccnc2ccc(OC)cc12 (stereo not given)
active: [2]; at 50.0 µM 83.5% | [4]; at 50.0 µM 72.2% | [5]; at 50.0 µM 83.7%
inactive: [1]; at 11.0 µM 33% | [1]; at 33.0 µM 33% | [1]; at 100.0 µM 49% | [2]; [17] 23% | [2]; [18] 61% | [3]; at 1.2 µM 9% | [3]; at 3.7 µM 12% | [3]; at 11.0 µM 39% | [3]; at 33.0 µM 49% | [3]; at 100.0 µM 56% | [4]; [17] 14% | [4]; [18] 43% | [5]; at 1.2 µM 1% | [5]; at 3.7 µM 8% | [5]; [17] 20% | [5]; at 11.0 µM 24% | [5]; at 33.0 µM 44% | [5]; [18] 63% | [5]; at 100.0 µM 63% | [6]; at 1.2 µM 4% | [6]; at 3.7 µM 8% | [6]; at 11.0 µM 9% | [6]; at 33.0 µM 14% | [6]; at 100.0 µM 28% | [7]; at 1.2 µM 5% | [7]; at 3.7 µM 9% | [7]; at 11.0 µM 15% | [7]; at 33.0 µM 18% | [7]; at 100.0 µM 35% | [8]; at 1.2 µM 6% | [8]; at 3.7 µM 12% | [8]; at 11.0 µM 18% | [8]; at 33.0 µM 29% | [8]; at 100.0 µM 56% | [9]; [17] 21% | [9]; [18] 61% | [9]; at 50.0 µM 52.2% | [10]; at 1.2 µM 7% | [10]; at 3.7 µM 12% | [10]; at 11.0 µM 8% | [10]; at 33.0 µM 19% | [10]; at 100.0 µM 30%

NC(=O)c1c([N+](=O)[O-])cc(C(F)(F)F)cc1[N+](=O)[O-]
active: [15]; at 50.0 µM 97.8% | [16]; at 50.0 µM 97.2% | [4]; at 50.0 µM 84.3% | [5]; at 50.0 µM 93.1% | [9]; at 50.0 µM 97.8%
inactive: [11]; at 1.2 µM 2% | [11]; at 3.7 µM 1% | [11]; at 11.0 µM 3% | [11]; at 33.0 µM 6% | [11]; at 100.0 µM 7% | [12]; at 1.2 µM 0% | [12]; at 3.7 µM 0% | [12]; at 11.0 µM 0% | [12]; at 33.0 µM 2% | [12]; at 100.0 µM 2% | [13]; at 1.2 µM 1% | [13]; at 3.7 µM 5% | [13]; at 11.0 µM 7% | [13]; at 33.0 µM 16% | [13]; at 100.0 µM 40% | [14]; at 1.2 µM 3% | [14]; at 3.7 µM 5% | [14]; at 11.0 µM 4% | [14]; at 33.0 µM 6% | [14]; at 100.0 µM 6% | [15]; at 1.2 µM -1% | [15]; at 3.7 µM 0% | [15]; [17] -6% | [15]; at 11.0 µM -1% | [15]; at 33.0 µM 3% | [15]; [18] -4% | [15]; at 100.0 µM 11% | [16]; at 1.2 µM 0% | [16]; at 3.7 µM 0% | [16]; [17] 18% | [16]; at 11.0 µM 0% | [16]; at 33.0 µM 3% | [16]; [18] 3% | [16]; at 100.0 µM 10% | [1]; at 1.2 µM 2% | [1]; at 3.7 µM 0% | [1]; at 11.0 µM 0% | [1]; at 33.0 µM 0% | [1]; at 100.0 µM 1% | [3]; at 1.2 µM 2% | [3]; at 3.7 µM -1% | [3]; at 11.0 µM -4% | [3]; at 33.0 µM -5% | [3]; at 100.0 µM -4% | [4]; [17] 8% | [4]; [18] 22% | [5]; at 1.2 µM -1% | [5]; at 3.7 µM -1% | [5]; [17] 7% | [5]; at 11.0 µM 0% | [5]; at 33.0 µM -1% | [5]; [18] 23% | [5]; at 100.0 µM 5% | [6]; at 1.2 µM 0% | [6]; at 3.7 µM 1% | [6]; at 11.0 µM 3% | [6]; at 33.0 µM 4% | [6]; at 100.0 µM 8% | [7]; at 1.2 µM -2% | [7]; at 3.7 µM 2% | [7]; at 11.0 µM 2% | [7]; at 33.0 µM 3% | [7]; at 100.0 µM 8% | [8]; at 1.2 µM 1% | [8]; at 3.7 µM 3% | [8]; at 11.0 µM 5% | [8]; at 33.0 µM 11% | [8]; at 100.0 µM 19% | [9]; [17] 55% | [9]; [18] 12% | [10]; at 1.2 µM 0% | [10]; at 3.7 µM 2% | [10]; at 11.0 µM 4% | [10]; at 33.0 µM 6% | [10]; at 100.0 µM 16%
